Rows were chosen to be rich in hits. Some 2.5% of all compounds tested hit in one or more screens of this group.
PKA-R2B act = activators of human PKA-R2B complex. P22694+P31323. PKA-R2B holoenzyme dissociation, Cy5-IP20 fluorescence polarization; R2B truncated from residue 108, S112A mutant; 0% DMSO only, 100% 113 µM cGMP. activation, % at 11.4 µM. 340,000 tested, 0.079% active. AID 504700;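 active = activation above a cutoff set at the mean over all compounds plus 3 SD, cut at about 18% in these data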;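 also: higher means more holoenzyme dissociation and a rise in polarization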
Target sequence (P31323 whole entry, looked up, other chains not shown, the tested form may be a part): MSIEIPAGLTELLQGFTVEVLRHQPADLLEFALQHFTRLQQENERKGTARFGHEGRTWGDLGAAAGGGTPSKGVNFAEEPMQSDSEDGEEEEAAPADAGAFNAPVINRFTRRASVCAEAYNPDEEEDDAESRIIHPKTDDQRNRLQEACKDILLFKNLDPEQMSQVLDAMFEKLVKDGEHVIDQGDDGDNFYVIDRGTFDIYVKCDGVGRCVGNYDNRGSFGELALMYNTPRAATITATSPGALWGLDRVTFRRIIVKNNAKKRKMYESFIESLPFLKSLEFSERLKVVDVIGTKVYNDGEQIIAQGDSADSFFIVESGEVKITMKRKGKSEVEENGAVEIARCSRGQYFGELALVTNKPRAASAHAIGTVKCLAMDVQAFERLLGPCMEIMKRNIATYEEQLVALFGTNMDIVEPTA
CHT inh = inhibitors of human choline transporter CHT | AID 488975 | 310,000 tested, 0.86% active | B-score at 10 µM | Q9GZV3 | CHT-expressing cells, membrane potential dye, choline response; stronger effect = lower value;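 active = B-score over 3 SD under the library average, and starting fluorescence ratio not unusually high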;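 also: choline stimulus applied at its EC90 after an EC20 pre-addition; B-score computed on integrated fluorescence ratio after choline addition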
PKA-R1A activ = activates the PKA-R1A holoenzyme complex; PKA-R1A dissociation, Cy5-IP20 fluorescence polarization; scaled: DMSO 0%, 113 µM cGMP 100%; 340,000 tested, 0.083% active; P00514+P68181; activation, % at 11.4 µM;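 active = percent activation above the mean of all tested compounds plus 3 SD, cut at about 19% in these data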;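 also: higher means more PKAc released from R1A so a rise in polarization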
ANO1 activ = activators or potentiators of mouse TMEM16A chloride channel; B-score at 10 µM; 340,000 tested, 0.3% active; HEK293 TMEM16A/YFP-H148Q/I152L, iodide quench fluorescence; stronger effect = lower value; Q8BHY3;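 active = fluorescence-ratio B-score plate-corrected deviation score at least 3 library SD below zero, with starting fluorescence score within 5 deviations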;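 also: channel opened by trigger with iodide after compound preincubation; score built on the fluorescence ratio of max minus min over baseline; more negative score means more quench and so TMEM16A activation or potentiation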
CHT allo act = human CHT allosteric activation; AID 488977; 310,000 tested, 0.49% active; CHT-expressing cells, membrane potential dye, choline EC20; stronger effect = higher value; LV-AA mutant CHT in HEK293 cells; B-score at 10 µM; Q9GZV3;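 active = initial fluorescence not abnormally high and integrated response B-score, plate-corrected, over 3 SD above library mean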
ANO1 block = inhibitors of mouse TMEM16A calcium-activated chloride channel; AID 588511; normalized B-score (activity score, 25-100; higher = stronger inhibition) at 10 µM; Q8BHY3; 310,000 tested, 1.2% active; HEK293 TMEM16A/YFP iodide influx fluorescence, ionomycin;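 active = ratio plate-corrected score three or more library SD toward inhibition, starting fluorescence score within five deviations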;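 also: score derived from kinetic fluorescence span divided by baseline fluorescence per well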
TMEM16A reconf = re-confirmation of mouse TMEM16A chloride channel inhibitors; shares compounds with ANO1 block; inhibition, % at 10 µM; HEK293 TMEM16A/YFP-H148Q, iodide quench fluorescence; ionomycin added to raise cell calcium; 2,300 tested, 39% active;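 active = mean duplicate percent inhibition, scaled so buffer wells are 0 and the reference blocker 100, over three buffer SD above buffer mean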
HEK293 Ca mobil = calcium mobilization counter-screen hit for TMEM16A inhibitor series | shares compounds with ANO1 block | TMEM16A/YFP HEK293, Fluo4 calcium mobilization | calcium response (% of ionomycin), % at 10 µM | 2,300 tested, 2% active | AID 652231;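 active = duplicate-averaged calcium signal over 20% of the ionomycin maximum, relative to buffer baseline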;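 also: each well's signal is peak minus trough fluorescence divided by its pre-addition baseline; 0% = buffer wells and 100% = ionomycin wells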
Parental YFP cnt = counter-screen for TMEM16A inhibitors: effect in parental YFP-HEK293 cells; shares compounds with ANO1 block; iodide YFP quench, ionomycin; YFP ratio F(max-min)/F0 at 10 µM; 2,300 tested, under 10 active;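 active = yellow fluorescent protein signal ratio exceeding the buffer control mean by over 5 SD of those controls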;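 also: ratio is mean of duplicate wells from kinetic YFP trace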
ClC-1 inh = rat ClC-1 inhibition, TMEM16A specificity screen | CHO ClC-1-YFP, iodide influx fluorescence quench; iodide control reads 0, buffer control 100 | ratio percent, % at 10 µM | shares compounds with ANO1 block | 2,300 tested, under 10 active | AID 652236;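 active = duplicate-mean ratio percent above the mean of iodide-only control wells, which defines zero, plus 5 of their SD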;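 also: higher percent means stronger block of ClC-1 iodide influx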
* hit, by the source's call; i = inactive; . = no result given.

SMILES | PKA-R2B act | CHT inh | PKA-R1A activ | ANO1 activ | CHT allo act | ANO1 block | TMEM16A reconf | HEK293 Ca mobil | Parental YFP cnt | ClC-1 inh
O=C(Nc1ccccn1)C(F)(F)C(F)(F)C(F)(F)C(F)(F)C(=O)Nc1ccccn1 | -5 | i | -5 | i | i | i | . | . | . | .
CCc1c(C2(O)CCCCC2)[nH]c2ccc(C#N)cc12 | -4 | i | -1 | i | i | i | . | . | . | .
COc1ccc(NC(=O)C(C)N2CCN(C)CC2)cc1 (configuration not stated) | -10 | i | -1 | i | i | i | . | . | . | .
Cc1nc(CN(C)C(=O)c2cc(COc3ccc4ncccc4c3)on2)cs1 | 11 | i | 2 | i | i | 100* | 18%* | i | -1 | -25
COCc1c(C(=O)OCC(=O)c2c(N)n(CC(C)C)c(=O)n(C)c2=O)oc2ccccc12 | 7 | i | -10 | i | i | 25* | i | i | -1.2 | -12
CC(C)c1ccc(/C=C/C(=O)Nc2nc3ccc([N+](=O)[O-])cc3s2)cc1 | 11 | i | -9 | i | i | i | . | . | . | .
COc1ccc(NC(=O)c2ccc(Cc3ccc(C)cc3)o2)cc1 | -3 | i | -6 | i | i | 25* | i | i | -1.2 | 6
Cc1cccc2[nH]c3c(N4CCC5(CC4)OCCO5)ncnc3c12 | 3 | i | 1 | i | i | i | . | . | . | .
COc1ccc2cc(C(=O)Nc3ccccc3)sc(=O)c2c1OC | 3 | i | -9 | i | i | i | . | . | . | .
CC(=O)N(C)c1ccc(NC(=O)C(c2ccccc2)c2ccccc2)cc1 | 13 | i | -6 | i | i | i | . | . | . | .
CS(=O)(=O)C1=NSC2=NC(=O)/C(=C\c3cccn3-c3ccccc3Cl)C(=N)N21 | -11 | i | -8 | i | i | i | . | . | . | .
Cc1ccc(NC(=O)C(C)NS(=O)(=O)c2ccc(F)cc2)cc1C (configuration not stated) | 12 | i | -3 | i | i | 25* | i | i | -1.3 | -16
O=S(=O)(Nc1ccc(S(=O)(=O)N2CCCCC2)cc1)c1ccc(Br)s1 | -9 | i | -1 | i | i | 25* | i | i | -0.95 | -4
Cc1csc2c(N3CCN(C(=O)c4ccc(C(C)(C)C)cc4)CC3)ncnc12 | -20 | i | 3 | i | i | 100* | 36%* | i | -1.1 | -28
CCCCN(C(=O)c1c(-c2ccccc2)noc1C)c1c(N)n(CCC)c(=O)[nH]c1=O | 0 | . | -6 | i | . | . | . | . | . | .
NC(=O)CC(NC(=O)Cc1ccc(Br)cc1)c1ccc(N2CCC(N3CCCCC3)CC2)c([N+](=O)[O-])c1 (configuration not stated) | -8 | i | -5 | i | i | i | . | . | . | .
CC(NCc1ccccc1)c1ccccc1O (configuration not stated) | -7 | i | -3 | i | i | i | . | . | . | .
CCc1ccc(S(=O)(=O)NCCc2csc(-c3ccccc3)n2)s1 | -10 | i | -4 | i | i | 100* | i | i | -1.1 | -26
O=C1CC(N2CCN(c3nc4ccccc4s3)CC2)C(=O)N1Cc1cccs1 (configuration not stated) | -5 | i | 1 | i | i | 100* | 30%* | i | -0.81 | -4
CC(C)(C)C(=O)Cn1c(=N)n(Cc2ccccc2)c2ccccc21 | -4 | i | -2 | i | i | i | . | . | . | .
O=[N+]([O-])c1ccc(SCc2c(F)cccc2Cl)nc1 | -2 | i | -6 | i | i | 25* | 16%* | i | -1 | -7
COc1ccc(C2=Nn3c(nnc3-c3ccccc3F)SC2)cc1OCC1CC1 | 4 | . | -11 | i | . | . | . | . | . | .
Cc1ccc(CNC(=O)c2ccc3c(=O)[nH]c4c(C(=O)NCC5CCCO5)sc(=S)n4c3c2)cc1 (configuration not stated) | 4 | i | -4 | i | i | i | . | . | . | .
CC(C)N(C)S(=O)(=O)c1ccc(Cl)c(C(=O)O)c1 | 5 | i | -1 | i | i | i | . | . | . | .
CNC(=S)N1N=C(c2ccc(OC)cc2)CC1c1ccccc1Cl (configuration not stated) | -6 | i | 8 | i | i | 25* | 45%* | i | -0.9 | -6
SMILES | PKA-R2B act | CHT inh | PKA-R1A activ | ANO1 activ | CHT allo act | ANO1 block | TMEM16A reconf | HEK293 Ca mobil | Parental YFP cnt | ClC-1 inh
CC(C)(C)OC(=O)C[C@@H]1C/C=C\C[C@H](CC(=O)N[C@H](CO)Cc2ccccc2)C(=O)N[C@H](C(C)(C)C)COC1=O | -8 | . | -4 | . | . | . | . | . | . | .
CCOCCCn1c(=N)c(S(=O)(=O)c2ccc(C)cc2)cc2c(=O)n3cc(C)ccc3nc21 | -1 | i | -8 | i | i | i | . | . | . | .
COc1cccc(NC(=O)CN(C)C(=O)c2cccc(S(=O)(=O)N3CCN(c4ccc(F)cc4)CC3)c2)c1 | -15 | i | -6 | i | i | 100* | i | i | -0.98 | -2
CSc1nc2sc3c(c2c2nnnn12)CCCC3 | -1 | i | -2 | i | i | 100* | i | i | -1.2 | -8
O=C(CSc1ccc(Br)cc1)NCC(c1ccco1)N1CCCCC1 (configuration not stated) | -6 | i | -7 | i | i | i | . | . | . | .
CC[C@@H]1C=C(C(=O)O)[C@H](c2ccc(OC)c(OC)c2)N1S(=O)(=O)c1ccc(C)cc1 | -7 | . | -8 | . | . | . | . | . | . | .
O=C(Nc1ccncc1)C1CCN(S(=O)(=O)c2c(Cl)cccc2Cl)CC1 | -5 | i | -4 | i | i | i | . | . | . | .
CC(C)C(C)(C#N)NC(=O)CSc1ncnc2sc(-c3ccccc3)cc12 (configuration not stated) | -2 | i | 4 | i | i | 25* | i | i | -1.1 | -4
Cc1ccc(Cn2c(C(C)Nc3nc(C)cs3)nc3cc(Cl)c(Cl)cc32)cc1 (configuration not stated) | . | i | . | . | i | i | . | . | . | .

Source: PubChem BioAssay (several laboratories)
